Screening results from PubChem.
This is a sample that favours compounds with a hit; in the whole collection about 3.7% have one here.
GDH-TPI counter-1 – inhibits GDH-TPI coupling enzymes, artifact for Mtb FBA screen. GDH-TPI coupled enzyme counterscreen, NADH absorbance. inhibition, % at 4.8 µM. 360,000 tested, 1.2% active. AID 588335; in the data active = inhibition above about 30%;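 note: 0% = DMSO wells and 100% = wells lacking the enzyme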
Mtb FBA inh – Mtb fructose-bisphosphate aldolase inhibition; AID 588726; P9WQA3; inhibition, % at 1 µM; 360,000 tested, 2.3% active; purified M. tuberculosis FBA, fluorescence read-out;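 note: 0% = vehicle and 100% = reference inhibitor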
FadD28 binding – blocks FadD28 binding to the bisubstrate probe; fluorescence polarization; inhibition, % at 12.5 µM; 360,000 tested, 0.22% active; in the data active = inhibition above about 8.5%, passing the limit was not always enough
Rv3671c inh – inhibitors of M. tuberculosis serine protease Rv3671c | inhibition, % at 5.96 µM | 320,000 tested, 0.048% active | AID 2606; in the data active = inhibition above about 38%;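 note: extracellular domain of Rv3671c used as enzyme; 0% = enzyme with DMSO and 100% = no enzyme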
Target sequence (P9WHR9 whole entry, looked up, the tested form may be a part): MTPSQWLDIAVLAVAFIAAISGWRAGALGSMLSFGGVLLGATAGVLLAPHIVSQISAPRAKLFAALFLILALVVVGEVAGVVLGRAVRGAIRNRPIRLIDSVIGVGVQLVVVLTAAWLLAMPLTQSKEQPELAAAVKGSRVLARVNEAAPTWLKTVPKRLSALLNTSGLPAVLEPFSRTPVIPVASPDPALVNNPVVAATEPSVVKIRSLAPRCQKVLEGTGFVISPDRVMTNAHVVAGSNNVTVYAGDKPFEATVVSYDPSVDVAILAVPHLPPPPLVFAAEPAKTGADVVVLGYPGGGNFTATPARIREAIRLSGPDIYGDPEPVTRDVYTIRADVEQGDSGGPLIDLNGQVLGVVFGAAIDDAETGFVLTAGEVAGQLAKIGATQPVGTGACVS
Mtb bLac sens – beta-lactam sensitization of Mtb H37Rv | M. tuberculosis H37Rv growth with meropenem, percent inhibition | AID 434955 | 330,000 tested, 0.27% active | inhibition, % at 25 µM; call rule not given here;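 note: growth measured after seven days incubation then overnight dye step; 0% = bacteria only wells and 100% = bacteria with antibiotic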
Mtb UGM inh – inhibitors of M. tuberculosis UDP-galactopyranose mutase; P9WIQ1; purified UGM, fluorescence polarization probe displacement; inhibition, % at 10 µM; 320,000 tested, 0.06% active; in the data active = inhibition above about 10%, passing the limit was not always enough
Mtb FBA confirm – Mtb FBA inhibition, confirmed; shares compounds with Mtb FBA inh; inhibition, % at 1 µM; 5,600 tested, 78% active; purified M. tuberculosis FBA, fluorescence read-out;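 note: 0% = vehicle wells and 100% = reference inhibitor wells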
GDH-TPI counter-2 – GDH-TPI inhibition counter-screen for FBA inhibitors; AID 652141; 5,600 tested, 81% active; inhibition, % at 1 µM; shares compounds with Mtb FBA inh; GDH-TPI coupled enzyme counterscreen, fluorescence; in the data active = inhibition above about 10%
Active calls of the source: *. Cut-off read from the data, not from the text of the source, unless noted: active = inhibition above about 27%; inactive = the rest.

`O=C(NCCCSc1ccccc1)c1cc(Cl)ccc1O` gave GDH-TPI counter-1 9, Mtb FBA inh 36*, FadD28 binding 0, Mtb bLac sens 15, Mtb UGM inh 0, Mtb FBA confirm 68* and GDH-TPI counter-2 48*.
COc1ccc2cc(-c3ccon3)ccc2c1 was read as GDH-TPI counter-1 6, Mtb FBA inh 34*, FadD28 binding -2, Rv3671c inh 8, Mtb bLac sens 0, Mtb UGM inh -2, Mtb FBA confirm 105* and GDH-TPI counter-2 99*.
For C=CCOc1ccc(C2C(C#N)=C(N)N(Nc3ccccc3)C3=C2C(=O)CCC3)cc1OC (stereo unspecified) the results were GDH-TPI counter-1 10, Mtb FBA inh 29*, FadD28 binding -3, Rv3671c inh -8, Mtb bLac sens 89, Mtb UGM inh 2, Mtb FBA confirm 124* and GDH-TPI counter-2 91*.
Screening CCCN1CCN(C(=O)Cn2nc(C)n3c(cc4c(OC)cccc43)c2=O)CC1 returned GDH-TPI counter-1 -3, Mtb FBA inh 86*, FadD28 binding -4, Mtb FBA confirm 169* and GDH-TPI counter-2 113*.
`Cc1ccc(C(=O)Nn2c(N)c(S(=O)(=O)c3ccc(C)cc3)c3nc4ccccc4nc32)cc1` gave GDH-TPI counter-1 35*, Mtb FBA inh 65*, FadD28 binding 1, Rv3671c inh -24, Mtb bLac sens -5, Mtb UGM inh 1, Mtb FBA confirm 76* and GDH-TPI counter-2 52*.
Cc1ccc(Oc2coc3cc(O)ccc3c2=O)cc1 was read as GDH-TPI counter-1 17, Mtb FBA inh 40*, Rv3671c inh -10, Mtb bLac sens -3, Mtb UGM inh 4, Mtb FBA confirm 53* and GDH-TPI counter-2 57*.
`CCNS(=O)(=O)c1ccc2c3c(cccc13)C(=O)N2` gave GDH-TPI counter-1 19, Mtb FBA inh 65*, FadD28 binding -2, Rv3671c inh -4, Mtb bLac sens 5, Mtb UGM inh 0, Mtb FBA confirm 53* and GDH-TPI counter-2 38*.
`CC(C)c1nc(C(N)=O)c2[nH]c(=O)n(-c3ccc(F)cc3)c2n1` gave GDH-TPI counter-1 19, Mtb FBA inh 32*, FadD28 binding -2, Rv3671c inh -3, Mtb bLac sens -6, Mtb UGM inh 0, Mtb FBA confirm active and GDH-TPI counter-2 active.
Screening CN(Cc1ccccc1F)C(=O)c1cccc(NC(=O)CC2SC(N3CCCCC3)=NC2=O)c1 (stereo unspecified) returned GDH-TPI counter-1 7, Mtb FBA inh 2 and FadD28 binding 0.
Oc1ccc(Cl)cc1C1=NNC(c2cccs2)C1 (stereo unspecified) was read as GDH-TPI counter-1 5, Mtb FBA inh 16, FadD28 binding -4, Rv3671c inh 9, Mtb bLac sens -5 and Mtb UGM inh 1.
Screening COc1ccc(-c2ccc(CN3C(C)C(=O)N(Cc4cn(Cc5ccco5)nn4)CCS3(=O)=O)cc2)cc1 (stereo unspecified) returned GDH-TPI counter-1 -1, Mtb FBA inh -1 and FadD28 binding -2.
`CCO/C(C)=N/n1c2nc3ccccc3nc2c2c(=O)n(CC(C)C)c(C)nc21` gave GDH-TPI counter-1 22, Mtb FBA inh 33*, FadD28 binding -3, Rv3671c inh -4, Mtb bLac sens -1, Mtb UGM inh 0, Mtb FBA confirm 5 and GDH-TPI counter-2 0.
`CCOC(=O)c1oc2ccc(OC)cc2c1NC(=O)CN1CCN(C)CC1` gave GDH-TPI counter-1 3, Mtb FBA inh 40*, FadD28 binding -2, Rv3671c inh -1, Mtb bLac sens -4, Mtb UGM inh -4, Mtb FBA confirm 1 and GDH-TPI counter-2 -5.
For CC(=O)c1ccc2c(c1)c(C#N)c1ccccc1[n+]2[O-] the results were GDH-TPI counter-1 16, Mtb FBA inh 94*, FadD28 binding -2, Mtb FBA confirm 8 and GDH-TPI counter-2 0.
